Assay results taken from ChEMBL document CHEMBL2218924, “A broad activity screen in support of a chemogenomic map for kinase signalling research and drug discovery” (Biochem J, 2013).

Tests used:
[1] = target: Death-associated protein kinase 1 (Homo sapiens) (UniProt P53355); conditions: at 1 µM
[2] = target: Calcium/calmodulin-dependent protein kinase type 1 (Homo sapiens) (UniProt Q14012); conditions: at 1 µM
[3] = target: Calcium/calmodulin-dependent protein kinase type 1 (Homo sapiens) (UniProt Q14012); conditions: at 10 µM
[4] = target: Calcium/calmodulin-dependent protein kinase type II subunit gamma (Homo sapiens) (UniProt Q13555); conditions: at 1 µM
Sequence of Calcium/calmodulin-dependent protein kinase type II subunit gamma (Homo sapiens) (Q13555 whole entry): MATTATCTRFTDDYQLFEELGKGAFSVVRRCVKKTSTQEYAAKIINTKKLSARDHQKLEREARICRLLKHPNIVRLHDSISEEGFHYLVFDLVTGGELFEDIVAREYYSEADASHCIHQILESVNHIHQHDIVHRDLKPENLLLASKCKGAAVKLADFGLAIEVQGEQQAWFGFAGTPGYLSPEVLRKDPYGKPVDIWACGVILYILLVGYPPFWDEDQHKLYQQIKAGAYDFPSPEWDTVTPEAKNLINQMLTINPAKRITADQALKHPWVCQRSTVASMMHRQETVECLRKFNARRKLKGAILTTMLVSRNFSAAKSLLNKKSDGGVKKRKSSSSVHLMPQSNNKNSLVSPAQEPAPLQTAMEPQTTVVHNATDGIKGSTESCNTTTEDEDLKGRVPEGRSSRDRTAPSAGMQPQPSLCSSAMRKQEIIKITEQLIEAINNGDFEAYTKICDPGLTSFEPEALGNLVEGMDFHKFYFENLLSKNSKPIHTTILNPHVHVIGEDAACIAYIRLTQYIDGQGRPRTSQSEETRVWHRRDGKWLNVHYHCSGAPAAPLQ

[5] = target: Calcium/calmodulin-dependent protein kinase type II subunit gamma (Homo sapiens) (UniProt Q13555); conditions: at 10 µM
[6] = target: Calcium/calmodulin-dependent protein kinase type II subunit delta (Homo sapiens) (UniProt Q13557); conditions: at 1 µM
Sequence of Calcium/calmodulin-dependent protein kinase type II subunit delta (Homo sapiens) (Q13557 whole entry): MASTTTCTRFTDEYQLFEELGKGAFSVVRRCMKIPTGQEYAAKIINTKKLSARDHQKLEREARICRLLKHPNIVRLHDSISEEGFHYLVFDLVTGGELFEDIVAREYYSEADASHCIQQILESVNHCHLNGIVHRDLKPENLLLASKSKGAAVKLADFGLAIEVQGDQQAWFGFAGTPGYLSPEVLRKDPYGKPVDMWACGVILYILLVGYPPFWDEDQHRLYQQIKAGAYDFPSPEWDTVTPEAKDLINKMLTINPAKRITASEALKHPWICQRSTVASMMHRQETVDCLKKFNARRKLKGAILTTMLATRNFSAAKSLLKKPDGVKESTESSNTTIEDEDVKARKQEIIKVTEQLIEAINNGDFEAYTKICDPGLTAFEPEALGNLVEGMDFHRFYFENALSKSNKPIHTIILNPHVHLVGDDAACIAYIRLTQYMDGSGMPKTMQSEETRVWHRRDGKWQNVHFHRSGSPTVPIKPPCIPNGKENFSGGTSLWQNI

[7] = target: Calcium/calmodulin-dependent protein kinase type II subunit delta (Homo sapiens) (UniProt Q13557); conditions: at 10 µM
[8] = target: T1, Calcium/calmodulin-dependent protein kinase type IV (Homo sapiens) (UniProt Q16566); conditions: at 1 µM
T1 sequence (whole entry): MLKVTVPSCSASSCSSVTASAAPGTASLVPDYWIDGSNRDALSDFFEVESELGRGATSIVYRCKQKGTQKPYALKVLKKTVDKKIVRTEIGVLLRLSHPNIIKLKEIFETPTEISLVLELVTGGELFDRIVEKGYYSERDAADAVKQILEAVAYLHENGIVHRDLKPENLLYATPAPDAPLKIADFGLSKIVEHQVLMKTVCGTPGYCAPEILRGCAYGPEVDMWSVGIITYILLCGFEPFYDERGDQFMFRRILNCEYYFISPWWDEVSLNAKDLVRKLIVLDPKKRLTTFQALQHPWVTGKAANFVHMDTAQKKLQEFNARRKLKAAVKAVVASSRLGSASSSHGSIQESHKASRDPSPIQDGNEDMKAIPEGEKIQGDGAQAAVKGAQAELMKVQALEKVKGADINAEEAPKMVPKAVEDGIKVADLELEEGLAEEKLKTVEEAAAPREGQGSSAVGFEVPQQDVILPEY

[9] = target: T1, Calcium/calmodulin-dependent protein kinase type IV (Homo sapiens); conditions: at 10 µM
[10] = target: Death-associated protein kinase 2 (Homo sapiens) (UniProt Q9UIK4); conditions: at 1 µM
Sequence of Death-associated protein kinase 2 (Homo sapiens) (Q9UIK4 whole entry, looked up): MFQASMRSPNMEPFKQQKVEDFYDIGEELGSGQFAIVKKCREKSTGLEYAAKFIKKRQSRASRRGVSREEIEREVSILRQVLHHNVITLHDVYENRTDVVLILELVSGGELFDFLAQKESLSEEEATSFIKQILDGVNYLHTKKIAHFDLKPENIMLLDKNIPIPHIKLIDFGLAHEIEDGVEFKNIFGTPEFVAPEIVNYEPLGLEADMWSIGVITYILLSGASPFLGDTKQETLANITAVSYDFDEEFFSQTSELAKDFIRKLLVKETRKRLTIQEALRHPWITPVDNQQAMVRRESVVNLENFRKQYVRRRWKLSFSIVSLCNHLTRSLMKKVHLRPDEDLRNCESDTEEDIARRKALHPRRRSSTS

[11] = target: Death-associated protein kinase 2 (Homo sapiens) (UniProt Q9UIK4); conditions: at 10 µM
[12] = target: T2, Serine/threonine-protein kinase DCLK2 (Homo sapiens) (UniProt Q8N568); conditions: at 1 µM
T2 sequence (whole entry): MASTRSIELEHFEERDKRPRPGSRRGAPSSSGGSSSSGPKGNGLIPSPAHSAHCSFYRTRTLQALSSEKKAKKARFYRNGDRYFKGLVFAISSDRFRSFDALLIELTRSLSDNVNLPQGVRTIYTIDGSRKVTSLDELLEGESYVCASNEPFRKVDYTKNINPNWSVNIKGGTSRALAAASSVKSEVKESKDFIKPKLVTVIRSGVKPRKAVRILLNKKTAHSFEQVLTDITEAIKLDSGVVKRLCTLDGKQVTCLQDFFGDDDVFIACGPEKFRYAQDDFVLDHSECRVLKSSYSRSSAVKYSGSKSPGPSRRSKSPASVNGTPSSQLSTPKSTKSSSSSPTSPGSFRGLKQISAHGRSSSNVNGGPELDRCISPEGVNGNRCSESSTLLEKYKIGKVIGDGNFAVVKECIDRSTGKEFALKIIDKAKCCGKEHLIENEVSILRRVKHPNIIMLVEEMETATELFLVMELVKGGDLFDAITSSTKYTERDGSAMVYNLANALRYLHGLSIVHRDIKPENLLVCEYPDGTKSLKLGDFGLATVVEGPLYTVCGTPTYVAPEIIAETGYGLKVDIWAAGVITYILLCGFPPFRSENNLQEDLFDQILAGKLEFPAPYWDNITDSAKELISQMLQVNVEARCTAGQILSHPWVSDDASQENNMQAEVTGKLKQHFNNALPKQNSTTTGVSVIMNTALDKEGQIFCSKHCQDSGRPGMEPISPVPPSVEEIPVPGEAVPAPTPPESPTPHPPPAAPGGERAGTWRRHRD

[13] = target: T3, Discoidin domain-containing receptor 2 (Homo sapiens) (UniProt Q16832); conditions: at 1 µM
T3 sequence (whole entry): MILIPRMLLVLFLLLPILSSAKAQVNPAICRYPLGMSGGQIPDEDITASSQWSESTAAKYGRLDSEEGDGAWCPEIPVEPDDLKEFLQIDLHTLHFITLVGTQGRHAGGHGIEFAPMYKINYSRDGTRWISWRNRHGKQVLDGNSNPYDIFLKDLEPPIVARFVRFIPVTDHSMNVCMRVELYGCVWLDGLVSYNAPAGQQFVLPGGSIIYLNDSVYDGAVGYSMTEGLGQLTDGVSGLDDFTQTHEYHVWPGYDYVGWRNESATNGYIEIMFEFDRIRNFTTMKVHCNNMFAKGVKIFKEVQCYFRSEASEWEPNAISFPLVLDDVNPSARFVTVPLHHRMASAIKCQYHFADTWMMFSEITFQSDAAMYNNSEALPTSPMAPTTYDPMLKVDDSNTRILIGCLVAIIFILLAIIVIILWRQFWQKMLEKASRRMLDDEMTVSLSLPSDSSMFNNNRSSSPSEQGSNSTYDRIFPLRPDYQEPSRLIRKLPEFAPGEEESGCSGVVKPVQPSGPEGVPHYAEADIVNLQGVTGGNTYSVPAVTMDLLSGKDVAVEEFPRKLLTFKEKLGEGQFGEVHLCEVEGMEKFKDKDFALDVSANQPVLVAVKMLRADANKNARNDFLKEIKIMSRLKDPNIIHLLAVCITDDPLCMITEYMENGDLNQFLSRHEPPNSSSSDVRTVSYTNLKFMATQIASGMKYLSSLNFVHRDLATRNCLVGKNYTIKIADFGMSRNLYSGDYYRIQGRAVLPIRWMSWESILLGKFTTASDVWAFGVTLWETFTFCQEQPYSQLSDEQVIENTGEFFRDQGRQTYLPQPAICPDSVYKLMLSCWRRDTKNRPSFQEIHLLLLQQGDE

[14] = target: T4, Myotonin-protein kinase (Homo sapiens) (UniProt Q09013); conditions: at 1 µM
T4 sequence (whole entry): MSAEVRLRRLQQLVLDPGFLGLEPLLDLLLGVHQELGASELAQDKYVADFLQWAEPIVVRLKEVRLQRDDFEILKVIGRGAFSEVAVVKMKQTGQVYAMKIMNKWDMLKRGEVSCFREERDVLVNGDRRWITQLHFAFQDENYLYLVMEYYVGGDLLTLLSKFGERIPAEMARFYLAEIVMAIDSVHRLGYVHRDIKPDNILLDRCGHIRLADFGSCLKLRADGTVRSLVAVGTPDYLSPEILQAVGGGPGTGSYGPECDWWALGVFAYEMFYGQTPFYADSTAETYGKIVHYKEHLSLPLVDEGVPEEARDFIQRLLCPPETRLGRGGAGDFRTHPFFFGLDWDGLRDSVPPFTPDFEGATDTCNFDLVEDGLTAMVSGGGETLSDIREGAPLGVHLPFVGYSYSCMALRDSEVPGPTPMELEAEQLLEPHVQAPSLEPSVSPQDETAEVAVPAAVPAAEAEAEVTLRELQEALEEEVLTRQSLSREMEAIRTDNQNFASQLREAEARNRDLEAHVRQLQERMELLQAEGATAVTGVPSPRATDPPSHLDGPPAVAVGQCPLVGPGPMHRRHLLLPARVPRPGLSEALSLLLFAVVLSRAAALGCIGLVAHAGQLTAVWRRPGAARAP

[15] = target: T4, Myotonin-protein kinase (Homo sapiens); conditions: at 10 µM
[16] = target: Calcium/calmodulin-dependent protein kinase type II subunit beta (Homo sapiens) (UniProt Q13554); conditions: at 1 µM
Sequence of Calcium/calmodulin-dependent protein kinase type II subunit beta (Homo sapiens) (Q13554 whole entry): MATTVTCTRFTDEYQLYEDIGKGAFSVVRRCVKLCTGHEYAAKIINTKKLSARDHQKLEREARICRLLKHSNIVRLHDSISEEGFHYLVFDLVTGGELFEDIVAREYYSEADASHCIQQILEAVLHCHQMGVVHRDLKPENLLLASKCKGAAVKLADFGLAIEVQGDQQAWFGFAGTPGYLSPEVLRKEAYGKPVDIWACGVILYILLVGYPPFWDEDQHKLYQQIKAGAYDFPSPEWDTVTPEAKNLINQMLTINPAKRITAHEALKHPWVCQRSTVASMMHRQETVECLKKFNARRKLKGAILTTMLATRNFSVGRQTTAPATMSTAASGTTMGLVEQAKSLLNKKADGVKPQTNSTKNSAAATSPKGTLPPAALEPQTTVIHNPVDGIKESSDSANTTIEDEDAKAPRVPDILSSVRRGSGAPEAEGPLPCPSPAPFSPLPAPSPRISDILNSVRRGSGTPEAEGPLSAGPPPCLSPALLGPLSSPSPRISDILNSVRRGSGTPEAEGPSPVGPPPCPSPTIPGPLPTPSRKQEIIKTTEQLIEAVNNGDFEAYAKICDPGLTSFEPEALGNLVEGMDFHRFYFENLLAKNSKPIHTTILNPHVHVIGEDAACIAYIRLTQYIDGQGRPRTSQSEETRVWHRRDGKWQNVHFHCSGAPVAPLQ

[17] = target: Calcium/calmodulin-dependent protein kinase type II subunit beta (Homo sapiens) (UniProt Q13554); conditions: at 10 µM
[18] = target: Death-associated protein kinase 1 (Homo sapiens) (UniProt P53355); conditions: at 10 µM
[19] = target: T2, Serine/threonine-protein kinase DCLK2 (Homo sapiens); conditions: at 10 µM
[20] = target: T3, Discoidin domain-containing receptor 2 (Homo sapiens); conditions: at 10 µM

Sequence of Calcium/calmodulin-dependent protein kinase type 1 (Homo sapiens) (Q14012 whole entry, looked up): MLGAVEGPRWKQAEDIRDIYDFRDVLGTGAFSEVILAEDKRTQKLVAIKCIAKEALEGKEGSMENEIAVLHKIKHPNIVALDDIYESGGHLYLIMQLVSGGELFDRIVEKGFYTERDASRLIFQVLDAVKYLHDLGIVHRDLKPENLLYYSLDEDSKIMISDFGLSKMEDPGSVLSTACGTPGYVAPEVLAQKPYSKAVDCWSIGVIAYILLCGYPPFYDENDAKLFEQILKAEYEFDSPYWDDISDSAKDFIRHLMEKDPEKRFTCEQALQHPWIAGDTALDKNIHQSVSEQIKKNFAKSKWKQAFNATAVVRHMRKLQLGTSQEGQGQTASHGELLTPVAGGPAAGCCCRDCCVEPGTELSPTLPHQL
Sequence of Death-associated protein kinase 1 (Homo sapiens) (P53355 whole entry, looked up): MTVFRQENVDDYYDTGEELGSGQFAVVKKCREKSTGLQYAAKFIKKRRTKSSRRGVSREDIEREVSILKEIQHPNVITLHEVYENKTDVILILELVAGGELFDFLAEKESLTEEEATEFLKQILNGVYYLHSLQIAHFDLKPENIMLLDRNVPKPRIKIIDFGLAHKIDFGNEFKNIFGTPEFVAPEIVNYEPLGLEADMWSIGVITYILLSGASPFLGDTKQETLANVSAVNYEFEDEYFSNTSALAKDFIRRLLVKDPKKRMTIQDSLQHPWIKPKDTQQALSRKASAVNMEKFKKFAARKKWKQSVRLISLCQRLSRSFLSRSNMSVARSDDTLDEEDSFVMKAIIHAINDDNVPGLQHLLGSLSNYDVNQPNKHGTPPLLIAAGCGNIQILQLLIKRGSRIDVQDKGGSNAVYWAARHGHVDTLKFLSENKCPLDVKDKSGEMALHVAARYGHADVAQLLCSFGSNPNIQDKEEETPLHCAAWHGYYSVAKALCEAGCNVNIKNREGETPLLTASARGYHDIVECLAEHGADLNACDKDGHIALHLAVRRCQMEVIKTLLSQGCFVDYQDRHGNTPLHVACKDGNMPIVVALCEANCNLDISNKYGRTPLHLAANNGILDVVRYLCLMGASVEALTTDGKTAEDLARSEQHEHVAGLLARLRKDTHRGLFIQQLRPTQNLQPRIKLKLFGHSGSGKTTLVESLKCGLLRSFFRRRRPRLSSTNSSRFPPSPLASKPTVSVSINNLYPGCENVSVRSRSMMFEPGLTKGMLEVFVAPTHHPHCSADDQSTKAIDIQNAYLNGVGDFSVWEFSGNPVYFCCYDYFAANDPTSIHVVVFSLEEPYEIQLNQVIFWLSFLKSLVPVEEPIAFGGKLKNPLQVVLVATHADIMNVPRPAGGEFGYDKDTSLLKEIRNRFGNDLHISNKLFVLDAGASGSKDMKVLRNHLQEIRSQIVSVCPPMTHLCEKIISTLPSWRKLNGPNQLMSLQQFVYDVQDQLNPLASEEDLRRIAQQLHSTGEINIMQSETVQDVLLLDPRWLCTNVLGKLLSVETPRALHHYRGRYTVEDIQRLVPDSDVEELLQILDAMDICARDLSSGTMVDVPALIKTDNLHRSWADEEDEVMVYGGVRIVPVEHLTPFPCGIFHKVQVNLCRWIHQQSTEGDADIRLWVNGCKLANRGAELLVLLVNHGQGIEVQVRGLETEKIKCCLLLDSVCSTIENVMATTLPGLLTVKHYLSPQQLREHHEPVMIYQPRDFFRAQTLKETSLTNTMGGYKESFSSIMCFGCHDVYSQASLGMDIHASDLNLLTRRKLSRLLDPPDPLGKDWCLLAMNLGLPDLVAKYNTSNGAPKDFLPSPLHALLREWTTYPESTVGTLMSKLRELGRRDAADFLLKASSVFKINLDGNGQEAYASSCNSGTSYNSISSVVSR

## Nc1ccc2ncnc(NCCc3ccc(Oc4ccccc4)cc3)c2c1
[1]
  residual activity: 94%

## CC(C)(C)c1cc(C=C(C#N)C#N)cc(Br)c1O
[2]
  residual activity: 121%
[3]
  residual activity: 105%
[4]
  residual activity: 102%
[5]
  residual activity: 55%
[6]
  residual activity: 104%
[7]
  residual activity: 46%
[8]
  residual activity: 115%
[9]
  residual activity: 83%
[1]
  residual activity: 101%
[10]
  residual activity: 104%
[11]
  residual activity: 103%
[12]
  residual activity: 109%
[13]
  residual activity: 115%
[14]
  residual activity: 98%
[15]
  residual activity: 107%

## COc1cc2ncnc(Nc3ccc(OCc4ccccc4)cc3)c2cc1OC
[2]
  residual activity: 92%
[3]
  residual activity: 57%
[16]
  residual activity: 106%
[17]
  residual activity: 95%
[4]
  residual activity: 109%
[5]
  residual activity: 93%
[6]
  residual activity: 100%
[7]
  residual activity: 83%
[8]
  residual activity: 92%
[9]
  residual activity: 91%
[1]
  residual activity: 94%
[18]
  residual activity: 100%
[10]
  residual activity: 104%
[11]
  residual activity: 112%
[12]
  residual activity: 89%
[19]
  residual activity: 112%
[13]
  residual activity: 108%
[20]
  residual activity: 93%
[14]
  residual activity: 105%
[15]
  residual activity: 103%

## c1cc(-c2cnn3cc(-c4ccc(OCCN5CCCCC5)cc4)cnc23)ccn1
[3]
  residual activity: 61%
[16]
  residual activity: 48%
[17]
  residual activity: 8%
[4]
  residual activity: 39%
[5]
  residual activity: 7%
[6]
  residual activity: 40%
[7]
  residual activity: 6%
[9]
  residual activity: 87%
[1]
  residual activity: 76%
[18]
  residual activity: 84%
[12]
  residual activity: 124%
[19]
  residual activity: 76%
[20]
  residual activity: 69%
[15]
  residual activity: 80%

## CCn1cnc2c(Nc3cccc(Cl)c3)nc(N[C@@H]3CCCC[C@@H]3N)nc21
[2]
  residual activity: 84%
[3]
  residual activity: 27%
[16]
  residual activity: 93%
[17]
  residual activity: 45%
[4]
  residual activity: 43%
[5]
  residual activity: 10%
[6]
  residual activity: 44%
[7]
  residual activity: 10%
[8]
  residual activity: 77%
[9]
  residual activity: 17%
[1]
  residual activity: 96%
[18]
  residual activity: 85%
[10]
  residual activity: 92%
[11]
  residual activity: 76%
[12]
  residual activity: 124%
[19]
  residual activity: 67%
[20]
  residual activity: 78%
[14]
  residual activity: 123%
[15]
  residual activity: 80%

## N#Cc1c(NC(=O)c2cccc3ccccc23)sc2c1CCCC2
[1]
  residual activity: 93%

## CO[C@H]1[C@@H](OC)C[C@H](C)[C@@H](OC)C2=CC(=O)C=C(NC(=O)/C(C)=C/C=C/[C@H](OC)[C@@H](OC(N)=O)/C(C)=C/[C@@H]1C)C2=O
[1]
  residual activity: 96%

## Cc1cc2ncc(-c3ccccc3)nc2cc1C
[1]
  residual activity: 92%

## O=C1c2ccccc2-c2nc3nnnn3nc21
[2]
  residual activity: 107%
[3]
  residual activity: 100%
[16]
  residual activity: 105%
[5]
  residual activity: 105%
[6]
  residual activity: 104%
[7]
  residual activity: 103%
[8]
  residual activity: 122%
[9]
  residual activity: 113%
[10]
  residual activity: 101%
[11]
  residual activity: 114%
[14]
  residual activity: 127%
[15]
  residual activity: 148%

## Oc1ccc(-c2nc(-c3ccc(F)cc3)c(-c3ccncc3)[nH]2)cc1
[1]
  residual activity: 92%

## O=C1C(Cl)=C(N2C(=O)CCC2=O)C(=O)c2ccccc21
[1]
  residual activity: 91%

## O=c1[nH]c2ccccc2n1C1CCN(Cc2ccc(-c3nc4cc5[nH]cnc5cc4nc3-c3ccccc3)cc2)CC1
[2]
  residual activity: 103%
[3]
  residual activity: -5%
[16]
  residual activity: 94%
[17]
  residual activity: 6%
[4]
  residual activity: 104%
[5]
  residual activity: 16%
[6]
  residual activity: 102%
[7]
  residual activity: 2%
[8]
  residual activity: 130%
[9]
  residual activity: 49%
[1]
  residual activity: 93%
[18]
  residual activity: 95%
[10]
  residual activity: 98%
[11]
  residual activity: 78%
[12]
  residual activity: 87%
[19]
  residual activity: 98%
[13]
  residual activity: 109%
[20]
  residual activity: 85%
[14]
  residual activity: 133%
[15]
  residual activity: 143%
